# An excerpt weighted towards active compounds, which were near 1.3% of everything screened.
# WRN helicase inh: qHTS for Inhibitors of WRN Helicase; Bifunctional 3'-5' exonuclease/ATP-dependent helicase WRN (Homo sapiens), Q14191; WRN helicase unwinding, fluorescent forked duplex, kinetic; Potency, µM (highest dose often 114 µM), most hits filed as inhibitors; hit rate 0.46% among 360,000; also: nearly all actives have a fitted effect of over 55% in size
#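 Enzyme (20 nM final) and test compound sit together 15 min at room temperature before substrate addition. Substrate is a single-forked duplex oligonucleotide (100 nM) labelled with fluorophore and quencher, with 2 mM ATP; helicase unwinding raises red fluorescence, read kinetically.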
# PI5P4Ka inh: qHTS for Inhibitors of phosphatidylinositol 5-phosphate 4-kinase (PI5P4K) | Phosphatidylinositol 5-phosphate 4-kinase type-2 alpha (Homo sapiens), P48426 | PI5P4Kalpha enzyme, ADP-Glo luminescence, 60 min; stronger effect = lower value | max response, % | hit rate 1.2% among 330,000 | AID 652105, 2013; active = max response of -50% or lower; inconclusive = between -30% and -50%; inactive = -30% or higher; also: value at the top dose of about 77 µM
#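 PI5P4Kalpha ADP-Glo assay; 5 microM ATP final; 60 min RT reaction; HEPES pH 7.4/EGTA/CHAPS, 5% DMSO; controls lacking substrate or enzyme; luminescent end-point.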
# FEN1 inh: qHTS Assay for the Inhibitors of Human Flap endonuclease 1 (FEN1) | Recombinant FEN1 flap cleavage, fluorescence, 15 min | hit rate 0.35% among 390,000 | P39748 | Potency, µM (highest dose often 114 µM), actives largely listed as inhibitors; also: nearly all actives have a fitted effect of over 65% in size
# Target sequence (P39748 whole entry, looked up): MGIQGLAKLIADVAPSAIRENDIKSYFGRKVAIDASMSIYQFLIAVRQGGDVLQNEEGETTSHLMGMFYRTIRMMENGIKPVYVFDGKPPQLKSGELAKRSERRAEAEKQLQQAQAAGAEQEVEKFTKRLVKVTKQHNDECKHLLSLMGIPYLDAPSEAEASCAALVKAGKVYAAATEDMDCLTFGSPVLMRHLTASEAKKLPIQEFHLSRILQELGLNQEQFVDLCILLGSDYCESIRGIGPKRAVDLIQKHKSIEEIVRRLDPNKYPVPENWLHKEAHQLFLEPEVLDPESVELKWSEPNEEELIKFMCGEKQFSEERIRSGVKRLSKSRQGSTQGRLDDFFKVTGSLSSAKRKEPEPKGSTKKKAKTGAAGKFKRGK
#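 With each library titrated from low to high concentration, compounds met 10 nM FEN1 for 15 min at room temperature before 50 nM substrate was added; readings at 0 and 15 min fed four-parameter Hill curve fits.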
# Tb PGK inh: qHTS Assay to Find Inhibitors of Phosphoglycerate Kinase; PGK/GAPDH coupled, Kinase-Glo luminescence, 60 min; Potency, µM (titrated, usually from 57.5 µM), actives largely listed as inhibitors; hit rate 0.043% among 380,000; AID 602233, 2012; also: nearly all actives have a fitted effect of over 60% in size
#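 Luminescent ATP detection (Kinase-Glo Plus) follows a 60-minute room-temperature incubation, with wells lacking PGK as controls. Buffer: 100 mM TEA (pH 7.6), 5 mM MgCl2, 0.01% Tween-20. Coupling enzyme GAPDH (100 nM final) supplies unstable 1,3-BPG in-well.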
# GRP78 ERSR act: qHTS for Inducers of the Endoplasmic Reticulum Stress Response (ERSR) in Human Glioma: qHTS | U87-MG GRP78 promoter luciferase reporter, 16 h | Potency, µM, hits mostly activators | hit rate 0.02% among 420,000; also: series mostly up to about 76 µM; nearly all actives have a fitted effect of over 35% in size
#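 Stably transfected U87-MG glioma cells carrying a GRP78-based luciferase sensor; 16 h compound incubation. Luminescence end-point read 10 min after Bright-Glo addition at room temperature.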
# Pin1 inhibitor: qHTS Assay to Find Inhibitors of Pin1. Peptidyl-prolyl cis-trans isomerase NIMA-interacting 1 (Homo sapiens), Q13526. Pin1 FP peptide displacement, HiFluor488, 10 min. Potency, µM (doses to about 115 µM), actives largely listed as inhibitors. hit rate 0.009% among 390,000. AID 504891, 2011; active = well fitted inhibition curve with a large enough effect in the polarisation, with a control signal flat, not every such curve was filed as active; inconclusive = small, poorly fitted or top-dose-only effect, or effect the other way, or a change in a side signal; inactive = no such curve, though single readings can be large or run the other way; the % refers to the polarisation
# A number is an active result; – = inactive; ? = inconclusive; · = no result shown; ! = not confirmed by another sample; [ ] = dose if it differs, or a comment. Unless noted, calls follow the shape of the dose curve; as a rule, active = well fitted curve in the direction sought with a large enough effect; inconclusive = small, poorly fitted or top-dose-only effect, or another doubt; inactive = no such curve, though single readings can be large; an effect the other way counts as inactive or inconclusive.
SMILES,WRN helicase inh,PI5P4Ka inh,FEN1 inh,Tb PGK inh,GRP78 ERSR act,Pin1 inhibitor
COc1ccc(C(=O)NCCc2nnc3n2CCN(CC2CC=CCC2)CC3)cc1 (stereo not given),·,·,·,·,–,·
NNc1ccc([N+](=O)[O-])c2[nH][nH]c(=O)c12,20µM,-83,·,?,–,·
O=c1c(Cl)c(Cl)cnn1Cc1nnc(-c2ccccc2Br)o1,–,-57,–,–,–,?
O=C(C1=C(O)C(=O)N(CCc2ccccc2)C1c1ccncc1)c1cc2ccccc2o1 (stereo not given),–,–,–,–,–,–
O=C(N/N=C/c1cc(O)ccc1Br)c1cccnc1,–,–,–,–,–,–
CCCNC(=O)c1nnsc1S(=O)(=O)c1ccc(Cl)cc1,28µM,?,–,–,–,–
Fc1ccc(-c2csc(=S)[nH]2)cc1,–,-51,–,–,–,–
O=C(O)COc1ccccc1C=NNC(=O)c1ccc(NS(=O)(=O)c2cccs2)cc1,–,-57,–,–,–,–
CC(=O)Nc1ccc(S(=O)(=O)O)c2cc(S(=O)(=O)O)c(N=Nc3ccc(N=Nc4ccc(S(=O)(=O)O)cc4)c4ccc(S(=O)(=O)O)cc34)c(O)c12,·,·,1.3µM,·,–,·
C/C(=N\NC(=O)c1cc2ccccc2cc1O)c1ccc(C)o1,–,-60.6,–,–,–,–
COc1ccccc1NC(=O)Nc1cnccn1,–,–,–,–,–,–
Cc1cc2c(s1)c1cnn(Cc3cc(F)c(F)c(F)c3F)c(=O)c1n2C,·,·,·,·,·,–
Cc1ccc([S+](=O)([O-])Nc2nn3c(=O)c4ccccc4nc3s2)cc1C,·,·,·,·,·,–
Cc1cc2c(s1)c1cnn(Cc3cc(C(F)(F)F)ccc3F)c(=O)c1n2C,·,·,·,·,·,–
O=c1c2c(O)cc(O)cc2oc2c(O)ccc(O[C@H]3O[C@@H](CO)[C@H](O)[C@@H](O)[C@@H]3O)c12,–,-56,–,–,–,?
O=C(O)C(O)c1ccco1 (stereo not given),50µM,-60,?,14µM,–,?
CC(C)CNc1nc(N)c([N+](=O)[O-])c(N2CCCCCC2)n1,–[11.6 µM],–,45µM,–,–,–
Cc1cc(-c2[nH]nc3c2C(c2cccc(O)c2)C(C#N)=C(N)O3)c(C)s1 (stereo not given),–,·,–,–,–,–
O=C(c1ccccc1)c1ccccc1N1C(=O)C=CC1=O,13µM,?,–,–,–,–
Cc1cc(SCC(=O)N/N=C/c2ccc(O)c(O)c2O)c(C)cc1Br,50µM,-87,40µM,–,–,–
Cc1nc2ccc(S(=O)(=O)N3CCN(S(=O)(=O)c4c(F)cccc4F)CC3)cc2s1,·,·,·,·,·,–
O=C(CSc1ncnc2scc(-c3ccccc3)c12)Nc1ccc(C(=O)O)cc1,–,-85,–,–,–,–
CC(=O)Oc1ccc2occ(/C=N/c3cc(=O)[nH]c(=S)[nH]3)c(=O)c2c1,–,-51,–,–,–,?
O=C(O)c1cc(O)c(O)c(O)c1,·,·,·,·,–,·
NNC(=O)c1cc(O)c(O)c(O)c1,–,–,22µM,–,–,?
Cc1cc(C(=O)O)ccc1-n1c(C)cc(/C=C2\SC(=O)NC2=O)c1C,–[11.6 µM],-58,–,–,–,?
CCOc1cc(/C=C(\C#N)C(=O)Nc2ccccn2)ccc1O,–,–,–,–,–,–
NC(=S)N/N=C/c1cn(-c2ccccc2)nc1-c1cccnc1,–,-54,?,–,–,–
Cc1ccc(NS(=O)(=O)c2cc3c(cc2C)NC(=O)CO3)cc1C,·,·,·,·,·,–

# High-throughput results (PubChem)
